{"source": "paper PMC4552634", "about": "“A New Set of Chemical Starting Points with Plasmodium falciparum Transmission-Blocking Potential for Antimalarial Drug Discovery” (PLoS ONE, 2015)", "note": "The whole screen tested about 13,000 compounds, of which about 3,200 (25%) showed an effect of 50% or more. The list shows a part of the results."}
{"tested_on": "P. falciparum stage V gametocytes", "design": "BacTiter-Glo ATP luminescence viability of purified stage V gametocytes in 384-well plates, per cent inhibition versus DMSO", "conditions": "48 h, 5 µM; inhibitor", "units": {"% Inhibition": "%"}}
{"compound": "CC(C)c1ccc(NC(=O)c2ccc(C(=O)NC3CCN(Cc4ccccc4)CC3)cc2)cc1", "note": "[TCMDC-136752]", "% Inhibition": -24.91}
{"compound": "O=C(NCC(c1ccc(C(F)(F)F)cc1)N1CCCC1)c1cc(-c2ccncc2)c(-c2cccc(O)c2)o1", "note": "(stereo not drawn) [TCMDC-135665]", "% Inhibition": 33.87}
{"compound": "CCOC(=O)N1CCN(CCCCNc2c3ccc(Cl)cc3nc3ccc(OC)cc23)CC1.Cl", "note": "[TCMDC-137579]", "% Inhibition": 70.35}
{"compound": "Cc1cc(NCCC(=O)Nc2ccccc2)nc(NCCc2ccccc2)n1", "note": "[TCMDC-134772]", "% Inhibition": 51}
{"compound": "CC(C)Oc1cccc(-c2ccc(C(=O)NCC3CCCN(Cc4cccc(C(F)(F)F)c4)C3)s2)c1", "note": "(stereo not drawn) [TCMDC-134362]", "% Inhibition": 86.43}
{"compound": "CN(C)c1cc(NC(=O)Nc2ccccc2)c2ccccc2n1", "note": "[TCMDC-123521]", "% Inhibition": 30.25}
{"compound": "Cc1cccn2c(=O)c3cc(C(=O)NCc4cccnc4)c(=N)n(CCc4ccccc4)c3nc12", "note": "[TCMDC-125663]", "% Inhibition": 86.68}
{"compound": "Cc1cccc2nc(-c3ccc(-c4cccc(CNCC5CCCO5)c4)cc3)[nH]c12.O=C(O)C(F)(F)F", "note": "(stereo not drawn) [TCMDC-133098]", "% Inhibition": -5.371}
{"compound": "Oc1ccc(-c2ccccc2)cc1CN1CCCCCC1", "note": "[TCMDC-124203]", "% Inhibition": 12.06}
{"compound": "Fc1cc(Cl)ccc1Nc1ccnc2cc(-c3ccc(CN4CCSCC4)o3)ccc12", "note": "[TCMDC-138392]", "% Inhibition": 1.462}
{"compound": "Cc1cc(NC(=O)NCCN2CCC(NS(=O)(=O)c3ccc(Br)cc3)C2)c2ccccc2n1", "note": "(stereo not drawn) [TCMDC-136139]", "% Inhibition": 5.798}
{"compound": "COc1ccc(CNCc2ccc(-c3cccc(-c4nc5cccc(C)c5[nH]4)c3)cc2)cc1.O=C(O)C(F)(F)F", "note": "[TCMDC-132729]", "% Inhibition": 40.55}
{"compound": "CC12CCC(CN(CC(O)Cn3c4ccccc4c4cc(I)ccc43)C1)C2(C)C", "note": "(stereo not drawn) [TCMDC-124075]", "% Inhibition": -73.11}
{"compound": "CCN(CCCN1CCCCC1)c1cc(C)nc(Nc2ccc3c(c2)CCC3)n1", "note": "[TCMDC-132443]", "% Inhibition": -21.7}
{"compound": "O=C(CCc1c[nH]cn1)Nc1cccc(-c2ccc(-c3nc4cc(F)ccc4[nH]3)s2)c1", "note": "[TCMDC-132160]", "% Inhibition": 19.34}
{"compound": "Fc1cccc(CNc2ncc(-c3ccsc3)c(-c3nccs3)n2)c1", "note": "[TCMDC-125374]", "% Inhibition": 21.86}
{"compound": "NC1=NC(c2ccccc2)(c2ccccc2)C(=O)N1CCCCc1ccccn1", "note": "[TCMDC-132209]", "% Inhibition": -31.55}
{"compound": "Nc1c(Cl)cc(C(O)CNCCCCCOCCc2ccccc2)cc1C(F)(F)F", "note": "(stereo not drawn) [TCMDC-132081]", "% Inhibition": 12.69}
